Results: publication PMC11102862

How the values were obtained:
[1] = target: U5 small nuclear ribonucleoprotein TSSC4 (UniProt Q9Y5U2); assay: cross-linking mass spectrometry
[2] = target: CD2 antigen cytoplasmic tail-binding protein 2 (UniProt O95400); assay: cross-link between two proteins; cross-linking mass spectrometry
[3] = target: U5 small nuclear ribonucleoprotein 40 kDa protein (UniProt Q96DI7); assay: as above
[4] = target: Pre-mRNA-processing-splicing factor 8 (UniProt Q6P2Q9); assay: as above
[5] = target: Thioredoxin-like protein 4A (UniProt P83876); assay: as above
Chain of Thioredoxin-like protein 4A (P83876 whole entry): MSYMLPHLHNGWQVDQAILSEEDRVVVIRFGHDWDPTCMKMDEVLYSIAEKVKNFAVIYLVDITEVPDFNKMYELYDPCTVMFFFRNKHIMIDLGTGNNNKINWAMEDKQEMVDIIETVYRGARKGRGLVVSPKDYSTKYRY

Chain of U5 small nuclear ribonucleoprotein 40 kDa protein (Q96DI7 whole entry): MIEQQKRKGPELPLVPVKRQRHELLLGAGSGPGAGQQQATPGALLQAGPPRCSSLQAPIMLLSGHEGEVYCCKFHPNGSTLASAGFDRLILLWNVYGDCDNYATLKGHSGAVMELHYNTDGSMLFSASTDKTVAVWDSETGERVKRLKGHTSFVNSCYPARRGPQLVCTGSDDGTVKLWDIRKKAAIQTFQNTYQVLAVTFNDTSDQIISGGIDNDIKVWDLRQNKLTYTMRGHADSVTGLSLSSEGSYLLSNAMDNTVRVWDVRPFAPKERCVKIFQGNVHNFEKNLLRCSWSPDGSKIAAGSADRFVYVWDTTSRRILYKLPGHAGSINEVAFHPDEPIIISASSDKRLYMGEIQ
Chain of CD2 antigen cytoplasmic tail-binding protein 2 (O95400 whole entry): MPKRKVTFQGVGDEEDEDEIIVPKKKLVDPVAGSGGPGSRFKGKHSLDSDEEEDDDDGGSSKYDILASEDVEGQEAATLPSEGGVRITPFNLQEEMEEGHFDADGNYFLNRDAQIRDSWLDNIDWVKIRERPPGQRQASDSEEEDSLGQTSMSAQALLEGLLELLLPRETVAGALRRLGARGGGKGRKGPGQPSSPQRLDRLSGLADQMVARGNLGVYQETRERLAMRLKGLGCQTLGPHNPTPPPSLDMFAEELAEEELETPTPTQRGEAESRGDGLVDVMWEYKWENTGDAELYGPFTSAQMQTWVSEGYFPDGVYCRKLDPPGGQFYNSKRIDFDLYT
Chain of U5 small nuclear ribonucleoprotein TSSC4 (Q9Y5U2 whole entry): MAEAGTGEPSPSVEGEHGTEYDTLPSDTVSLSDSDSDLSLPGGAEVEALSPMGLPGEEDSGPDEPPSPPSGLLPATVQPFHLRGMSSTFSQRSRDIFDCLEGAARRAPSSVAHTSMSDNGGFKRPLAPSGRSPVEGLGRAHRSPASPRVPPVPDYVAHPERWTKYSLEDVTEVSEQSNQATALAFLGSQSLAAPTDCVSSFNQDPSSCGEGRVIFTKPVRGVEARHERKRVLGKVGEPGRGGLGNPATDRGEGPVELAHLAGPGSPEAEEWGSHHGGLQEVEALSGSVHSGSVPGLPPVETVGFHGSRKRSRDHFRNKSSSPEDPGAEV

## U5 small nuclear ribonucleoprotein 200 kDa helicase, O75643
[1]
  listed as a hit: yes

## Pre-mRNA-processing factor 6, O94906
[2]
  listed as a hit: yes
[3]
  listed as a hit: yes

## CD2 antigen cytoplasmic tail-binding protein 2, O95400
[4]
  listed as a hit: yes
[5]
  listed as a hit: yes
[3]
  listed as a hit: yes
